Assay results from PubChem BioAssay AID504585 (National Center for Advancing Translational Sciences (NCATS), 2011).
Inconclusive results are not listed. The source made the active and inactive calls.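 The calls were made as follows: active = NMR saturation transfer binding signal to menin that a known MLL-derived binding peptide displaces; inconclusive = NMR binding signal present but the peptide does not displace it; inactive = no NMR binding signal.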

Each compound was assayed against Menin (Homo sapiens) (UniProt O00255) (assay: Confirmation of Inhibitors Targeting the Menin-MLL Interaction in MLL Related Leukemias: Binding Confirmation with NMR Saturation Transfer Difference). Details: recombinant menin.
Chain of Menin (Homo sapiens) (O00255 whole entry, looked up, the tested form may be a part): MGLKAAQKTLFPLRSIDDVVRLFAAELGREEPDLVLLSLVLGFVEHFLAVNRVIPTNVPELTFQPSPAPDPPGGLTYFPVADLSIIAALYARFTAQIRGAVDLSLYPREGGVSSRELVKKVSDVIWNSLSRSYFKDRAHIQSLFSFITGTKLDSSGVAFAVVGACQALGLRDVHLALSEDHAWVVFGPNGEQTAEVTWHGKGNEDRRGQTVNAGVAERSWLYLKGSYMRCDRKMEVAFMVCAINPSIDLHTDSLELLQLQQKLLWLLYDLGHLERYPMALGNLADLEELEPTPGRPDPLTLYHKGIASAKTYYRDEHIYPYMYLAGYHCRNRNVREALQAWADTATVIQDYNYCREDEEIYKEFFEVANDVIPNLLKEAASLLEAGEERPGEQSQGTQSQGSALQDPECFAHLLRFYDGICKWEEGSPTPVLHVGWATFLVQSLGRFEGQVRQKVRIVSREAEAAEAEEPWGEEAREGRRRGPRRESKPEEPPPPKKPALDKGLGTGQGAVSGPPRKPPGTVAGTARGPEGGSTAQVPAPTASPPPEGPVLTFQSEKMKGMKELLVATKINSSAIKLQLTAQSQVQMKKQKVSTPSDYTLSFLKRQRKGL
From the text: qHTS Assay for Inhibitors Targeting the Menin-MLL Interaction in MLL Related Leukemias NIH Chemical Genomics Center [NCGC] NIH Molecular Libraries Probe Centers Network [MLPCN] MLPCN Grant: MH084875-01A1 Assay Submitter (PI): Jolanta Grembecka, Tomasz Cierpicki, University of Virginia Translocations of the MLL (Mixed Lineage Leukemia) gene are frequently found in human leukemias affecting both children and adults. Fusion of MLL to one of more than 60 genes results in generation of oncogenic proteins upregulating Hox genes, which are vital to blood cell development. Patients harboring fusion of the MLL gene suffer from aggressive leukemias and respond poorly to available therapies. All of the oncogenic fusion proteins have a preserved N-terminal fragment of MLL that has been identified to interact with menin. It has been recently discovered that association with menin is critical to the leukemogenic activity of the MLL fusion oncoproteins. Selective targeting of the menin-MLL interaction could provide an attractive therapeutic approach to develop novel drugs for MLL-related leukemias. Small molecules blocking the menin-MLL interaction should reverse the oncogenic potential of MLL fusion proteins. We have developed and optimized a fluorescence polarization-based assay for the identification of Menin-MLL inhibitors. The assay was run employing two different MLL-derived peptides. The present assay uses a 12 amino acid peptide labeled with fluorescein at its N-terminus. This peptide consists of the menin high affinity binding motif from MLL and is potently bound by menin. Another peptide with a mutated sequence, labeled with Texas Red, was used in parallel as a less stringent screen for inhibitors. The present assay uses an orthogonal technique to identify those compounds specifically interacting with the target protein.
NMR samples for the saturation transfer difference (STD) experiments contained 2.5uM menin solution in 50 mM phosphate buffer, 50 mM NaCl, 1mM DTT, pH= 7.5, with 5% of D2O, final volume 150 uL. The compounds were added as stock solutions in DMSO to final 100 uM concentration and 5% DMSO. All NMR experiments were recorded using 600 MHz Bruker Avance III spectrometer at 25C. Samples for the competition STD experiments contained additional MBM1 peptide at final concentration of 25 uM and the measurements were carried out is the same way as described above for STD experiments.
For CCC(c1nnnn1Cc1ccc(F)cc1)N1CCN(C2CCCCC2)CC1 (stereo unspecified), the outcome was “active; true”. C[C@H](NC(=O)c1cc2c(cn1)[nH]c1ccccc12)C(=O)O was tested, and the outcome was “inactive; false”. CCOC(=O)c1cnc2ccc(OCC)cc2c1N1CCN(C)CC1 was tested, and the outcome was “active; true”. For CN(C)c1ccc(C2CC(=O)C=C(Nc3ccccc3N)C2)cc1 (stereo unspecified), the outcome was “inactive; false”. In the case of O=C(CS)Nc1ccc2ccccc2c1, the outcome is reported as “inactive; false”. O=C(C[N+]12CC[N+](CC(=O)c3ccc(F)cc3)(CC1)CC2)c1ccc(F)cc1 was tested, and the outcome was “active; true”. For CCOc1cc(CNCCc2ccc(S(N)(=O)=O)cc2)ccc1OCc1ccccc1, the outcome was “active; true”. For CC(=O)NC1C(=O)N(CCN2CCOCC2)c2ccc(C)cc21 (stereo unspecified), the outcome was “inactive; false”. For CCN(CC)Cc1cc2[nH]c3c4ccc(Cl)cc4ncc3c2cc1OC, the outcome was “inactive; false”. For CC(=O)NC1C(=O)N(CCN2CCOCC2)c2ccc(Cl)cc21 (stereo unspecified), the outcome was “inactive; false”. In the case of COc1ccccc1C(=O)Nc1ccnn1C1CCN(CC2CC=CCC2)CC1 (stereo unspecified), the outcome is reported as “active; true”. CCOc1ccc2c(c1)C(NC(C)=O)C(=O)N2CCN1CCOCC1 (stereo unspecified) was tested, and the outcome was “inactive; false”. For Cc1sc2ncnc(NC3CCN(Cc4ccccc4)CC3)c2c1C, the outcome was “active; true”. N#Cc1ccc(OCC(O)CN2CCN(C(c3ccccc3)c3ccccc3)CC2)cc1 (stereo unspecified) was tested, and the outcome was “active; true”. With CCc1ccc2c(c1)C(NC(C)=O)C(=O)N2CCN1CCOCC1 (stereo unspecified) the outcome was “inactive; false”. In the case of CCCC(c1nnnn1Cc1cccs1)N1CCN(C2CCCC2)CC1 (stereo unspecified), the outcome is reported as “active; true”.
